The results in this text go back to PubChem BioAssay (NCI).

This is part of a sample that, as a whole, favours compounds with a hit. Of some 79,000 tested, about 15% had one in any assay. Unmarked numbers belong to inactive results. Activity calls are given as the source filed them. No stated cut-off is given here; in the data, active means growth inhibition above about 70%; inactive means the rest.

Experiment [1] is described as follows: NCI Yeast Anticancer Drug Screen. Data for the rad50 strain (AID 155).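 Further: 0% = growth of vehicle-only cultures of the same strain.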 Conditions: S. cerevisiae rad50 strain growth inhibition; at 50.0 µM; active compounds read high. The essentials: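 Vehicle-treated cultures provide the reference for the growth inhibition reported for compound-exposed, repair-deficient yeast.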
Experiment [2] is described as follows: NCI Yeast Anticancer Drug Screen. Data for the mec2-1 strain (AID 157). As to conditions: S. cerevisiae mec2-1 strain, at 50.0 µM, active compounds read high. The essentials: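 Readout is yeast growth inhibition, normalised to vehicle-treated controls, in the mec2-1 strain exposed to compound.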
A short description of experiment [3]: NCI Yeast Anticancer Drug Screen. Data for the sgs1 mgt1 strain (AID 161).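 Further: 0% = growth of cultures given vehicle only.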 Conditions: S. cerevisiae sgs1 mgt1 strain, at 50.0 µM, active compounds read high. An outline of the steps: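 Growth of a repair-deficient yeast mutant was monitored after compound treatment and expressed as inhibition relative to vehicle-treated cultures.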
The nature of experiment [4]: NCI Yeast Anticancer Drug Screen. Data for the cln2 rad14 strain (AID 165).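 Further: 0% = growth equal to vehicle treated cultures.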 Conditions: S. cerevisiae cln2 rad14 strain, at 50.0 µM, active compounds read high. An outline of the steps:
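Relative to vehicle controls, growth inhibition of compound-treated cln2 rad14 yeast was recorded.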

A short description of experiment [5]: NCI Yeast Anticancer Drug Screen. Data for the bub3 strain (AID 167). Conditions: S. cerevisiae bub3 mutant strain, at 50.0 µM, active compounds read high. The essentials:
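Mutant yeast screening strain plus compound; vehicle-treated cultures serve as the 0% inhibition reference.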

The nature of experiment [6]: NCI Yeast Anticancer Drug Screen. Data for the mlh1 rad18 strain (AID 175). Conditions: S. cerevisiae mlh1 rad18 strain growth inhibition; at 50.0 µM; active compounds read high. An outline of the steps: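 Test agents were incubated with a yeast strain of defined genotype (DNA damage repair defect). Inhibition of growth was derived by comparison with vehicle-exposed cultures.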

Turning to `Cc1ccc(S(=O)(=O)N2CCN(S(=O)(=O)c3ccc(C)cc3)CCN(S(=O)(=O)c3ccc(C)cc3)Cc3cc(Br)c(Br)cc3CN(S(=O)(=O)c3ccc(C)cc3)CC2)cc1`, the growth inhibition in experiment [1] is -24.1%; in experiment [2], -6.05%; in experiment [3], -23.3%; in experiment [4], 17.6%; in experiment [5] it was -3.1%; in experiment [6], -10.3%.
In the case of `COc1ccc2nc(N/N=C/C(C)=N/Nc3cc(C)c4cc(OC)ccc4n3)cc(C)c2c1`, the growth inhibition is -3% in experiment [1]; 4.8% in experiment [2]; -2% in experiment [3]; 3.4% in experiment [4]; 0.15% in experiment [5]; -23.2% in experiment [6].
As to `c1ccc(B2OCC(C3OB(c4ccccc4)OC4COB(c5ccccc5)OC43)O2)cc1` (stereo not given), the growth inhibition is 32.5% in experiment [1]; -2.45% in experiment [2]; -1.2% in experiment [3]; -30.9% in experiment [4]; -23.2% in experiment [5]; 23.6% in experiment [6].
For the compound `CCOC(=O)Nc1cccc(Cl)c1`, the growth inhibition in experiment [1] was 10.9%; in experiment [2], -2.45%; in experiment [3], 18.9%; in experiment [4] it was 9.65%; in experiment [5] it was -7.35%; in experiment [6] it was 22.1%.
As to `O=S(=O)([O-])Sn1c(-c2ccccc2)c[n+]2ccccc12`, the growth inhibition was 11.8% in experiment [1]; 5.55% in experiment [2]; 13.9% in experiment [3]; 14.2% in experiment [4]; 12.1% in experiment [5]; 10.8% in experiment [6].
Consider `O=C(O)c1ccc(Cl)c2ncccc12`, for which the growth inhibition in experiment [1] was 5.3%; in experiment [2], 1.25%; in experiment [3], -1.3%; in experiment [4], -28.2%; in experiment [5], -9.75%; in experiment [6], 13.2%.
As for `Cc1cnc(N/N=C/c2c(CO)cnc(C)c2O)s1`, the growth inhibition in experiment [1] was 20.6%; in experiment [2] it was 9.85%; in experiment [3], 7.25%; in experiment [4], 11.6%; in experiment [5] it was 2.75%; in experiment [6], 23.6%.
As for `CC(C)CNc1ncnc2[nH]ncc12`, the growth inhibition in experiment [1] is -1.75%; in experiment [2] it was -6.2%; in experiment [3] it was -3.55%; in experiment [4], -3.35%; in experiment [5] it was 1.2%; in experiment [6], -6.2%.
Turning to `COc1ccc(CCC2c3cc(OC)c(OC)cc3CCN2C)cc1OC` (stereo not given), the growth inhibition was -41.5% in experiment [1]; -15.7% in experiment [2]; -6.75% in experiment [3]; 5.35% in experiment [4]; -19.9% in experiment [5]; -4.85% in experiment [6].
On to `O=C(O)CC1CC(=O)OC1(c1ccccc1)c1ccccc1` (stereo not given), for which the growth inhibition in experiment [1] was 18%; in experiment [2] it was 11.6%; in experiment [3] it was 20.9%; in experiment [4], 2.8%; in experiment [5] it was 8.15%; in experiment [6] it was 6.45%.
As to `Nc1cc(S(=O)(=O)O)nc(N)[n+]1[O-]`, the growth inhibition in experiment [1] was 1.55%; in experiment [2] it was -1.8%; in experiment [3] it was 1.9%; in experiment [4] it was -36.3%; in experiment [5] it was -13.3%; in experiment [6] it was 2.8%.
In the case of `COc1cc(C(=O)O)cc(OC(C)=O)c1OC`, the growth inhibition in experiment [1] is 16.6%; in experiment [2], 3.9%; in experiment [3], 8.3%; in experiment [4], 8.65%; in experiment [5], 3.4%; in experiment [6], 20.7%.
In the case of `CC1=CC(=O)/C(=C/N2C(=O)CNC2=S)C(=O)O1`, the growth inhibition in experiment [1] is -49.1%; in experiment [2], -37.1%; in experiment [3], -13.8%; in experiment [4], 15.4%; in experiment [5], -4.25%; in experiment [6], -45.1%.
Take `Cc1cc([N+](=O)[O-])ccc1NC(=O)C(Br)C(Br)C(=O)O` (stereo not given): the growth inhibition in experiment [1] is 31.1%; in experiment [2], 64.5%; in experiment [3] it was 75.9% (active); in experiment [4], 15.8%; in experiment [5], 75.8% (active); in experiment [6] it was 49.1%.
Consider `CCN(CC)CC1CO1` (stereo not given), for which the growth inhibition in experiment [1] was -8.15%; in experiment [2], -12.1%; in experiment [3] it was 3.35%; in experiment [4], -3.5%; in experiment [5] it was -11.7%; in experiment [6] it was 9.2%.
Regarding `N#CCCN(c1ccc(C=Nc2ccc(C(=O)O)cc2)cc1)S(=O)(=O)c1ccccc1`, the growth inhibition in experiment [1] is -0.1%; in experiment [2], -29.6%; in experiment [3], 7.4%; in experiment [4], 5.75%; in experiment [5] it was 19.9%; in experiment [6] it was -11.1%.
Consider `COc1ccc(CCC(C)(O)c2ccccc2)cc1` (stereo not given), for which the growth inhibition was 11.7% in experiment [1]; -1.35% in experiment [2]; 11.2% in experiment [3]; -1.05% in experiment [4]; 41.9% in experiment [5]; -2.55% in experiment [6].
In the case of `O=S1(=O)C(Cl)c2ccccc2-c2ccccc2C1Cl` (stereo not given), the growth inhibition is -1.35% in experiment [1]; -6.65% in experiment [2]; -10.4% in experiment [3]; 8.3% in experiment [4]; 5% in experiment [5]; -9.65% in experiment [6].
Turning to `O=C(O)CCCCCCCCCC(=O)O`, the growth inhibition in experiment [1] is -15.1%; in experiment [2] it was -17.5%; in experiment [3] it was 0%; in experiment [4], -24.9%; in experiment [5] it was -7.7%; in experiment [6] it was 9.05%.
Take `N=C(N)SCC(O)C(O)CSC(=N)N` (stereo not given): the growth inhibition in experiment [1] was 0.3%; in experiment [2], 4.4%; in experiment [3], -0.95%; in experiment [4], -30.1%; in experiment [5] it was -6.45%; in experiment [6] it was -1.5%.
